Source: the supplement of paper PMC9950053
Structures can show the parent of a compound that is named as a salt.

These compounds were tested on Danio rerio larvae (5 dpf) (assay: excitability (activity period 17 minus period 16, 1-s interval sound) minus DMSO control (percentage points); higher = more acoustic excitability than DMSO larvae). Details: 10 µM; exposure time: 3 h pre-incubation + 3 h imaging.
Protocol: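 Wild-type 5 dpf zebrafish larvae (n=48 per drug, 96-well plates, 28.5 °C) were exposed to Tocris FDA-approved library compounds at 10 µM (0.1% DMSO) for 3 h before and 3 h during imaging. Images were taken every 6 s during visual (moving coloured lines) and acoustic stimuli, and larvae were tracked with the DeepLabCut-based Z-LaP Tracker. Each behavioural measure is the treated-group mean minus the DMSO vehicle control mean (n=844), in percentage points. This mapping covers compounds with 4-character plate codes.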

| SMILES | excitability |
| --- | --- |
| N[C@@H]1C[C@H]1c1ccccc1 [Tranylcypromine hydrochloride] | 3.55 |
| CCN(C)C(=O)Oc1cccc([C@H](C)N(C)C)c1 [Rivastigmine tartrate] | 3.52 |
| COc1cc2c(cc1OC)C1CC(=O)C(CC(C)C)CN1CC2 (stereo unspecified) [Tetrabenazine] | 22.4 |
| C=CCN1C[C@H](C(=O)N(CCCN(C)C)C(=O)NCC)C[C@@H]2c3cccc4[nH]cc(c34)C[C@H]21 [Cabergoline] | 12.4 |
| CC[C@@H](C(N)=O)N1CCCC1=O [Levetiracetam] | 1.58 |
| CN1C[C@H](C(=O)N[C@]2(C)O[C@@]3(O)[C@@H]4CCCN4C(=O)[C@H](Cc4ccccc4)N3C2=O)C[C@@H]2c3cccc4[nH]cc(c34)C[C@H]21 [Dihydroergotamine mesylate] | 0.33 |
| Cc1cccc([C@H](C)c2c[nH]cn2)c1C [Dexmedetomidine hydrochloride] | 5.7 |
| CC(O)(CS(=O)(=O)c1ccc(F)cc1)C(=O)Nc1ccc(C#N)c(C(F)(F)F)c1 (stereo unspecified) [Bicalutamide] | 3.42 |
| O=c1[nH]c2ccccc2n1C1CCN(CCCC(c2ccc(F)cc2)c2ccc(F)cc2)CC1 [Pimozide] | -0.377 |
| C=C1C[C@@H]2[C@H](CC[C@]3(C)C(=O)CC[C@@H]23)[C@@]2(C)C=CC(=O)C=C12 [Exemestane] | 11.9 |
| CC(C)C[C@H]1C(=O)N2CCC[C@H]2[C@]2(O)O[C@](NC(=O)[C@@H]3C=C4c5cccc6[nH]c(Br)c(c56)C[C@H]4N(C)C3)(C(C)C)C(=O)N12 [Bromocriptine mesylate] | 18.2 |
